High-throughput results deposited in PubChem by National Center for Advancing Translational Sciences (NCATS).
A selection: hits, their analogues and other compounds. The true share with any hit is near 12%.
JMJD2A Tudor – inhibitors of human JMJD2A Tudor domain | AlphaScreen JMJD2A-Tudor / H3K4me3 peptide binding | Potency, µM (top dose mostly 114 µM), for the others: at the top dose activity change, negative = inhibition, usual class: inhibitors | 4.4% of 390,000 active | O75164; further: on the % scale 0 is the no-effect control and ±100 the full control effect; nearly all actives have a fitted effect of over 50% in size
Sfp inh – inhibitors of Bacillus subtilis Sfp phosphopantetheinyl transferase; Biochemical Sfp PPTase activity, qHTS; Potency, µM, for the others: largest response in the series, negative = inhibition, most hits filed as inhibitors; 3.5% of 310,000 active;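 further: the enzyme is Sfp with the accession as filed and its product quenches rhodamine fluorescence; 0% = enzyme reaction without inhibitor and -100% = no enzyme wells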
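Sfp 15 nM + cpd, 15 min RT; start w/ rhodamine-CoA 5 uM, BHQ-2-YbbR 12.5 uM (final); 50 mM Hepes pH 7.6, 10 mM MgCl2, 0.01% NP-40, 0.01% BSA; read 525/598 nm at 0 and 30 min.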
G9a block – blocks human histone lysine methyltransferase G9a. Q96KQ7. G9a H3K9 monomethylation, AlphaScreen, 2 h. Potency, µM (titrated, usually from 102 µM), inactives show at the top dose activity, negative = inhibition, most hits filed as inhibitors. 8.8% of 350,000 active. AID 504332; further: on the % scale 0 is the no-effect control and ±100 the full control effect; nearly all actives have a fitted effect of over 75% in size
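Methyltransferase reactions run at room temperature for 2 h (20 nM enzyme, 500 nM biotin-H3K9 peptide, 20 uM SAM) after a 15 min compound preincubation; product detected by AlphaScreen beads and anti-H3K9me1 antibody.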
HP1b chromo inh – HP1-beta chromodomain-methylated histone interaction inhibition. P83916. AlphaScreen HP1-beta / biotin-H3K9me3 peptide binding. Potency, µM (doses to about 114 µM), inactives show at the top dose activity change, negative = inhibition, usual class: inhibitors. 0.56% of 390,000 active; further: nearly all actives have a fitted effect of over 70% in size
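Compound inhibition of the preformed complex between 50 nM HP1-beta and 50 nM biotinylated H3K9me3 peptide was read by AlphaScreen. Buffer was PBS pH 7.4 with 0.01% Tween-20. Incubations ran 30 min at room temperature, with 10 ug/mL donor/acceptor beads.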
L3MBTL1 inh – inhibitors of human L3MBTL1. AID 485360. Potency, µM (top dose mostly 57.1 µM), without a hit: at the top dose activity, negative = inhibition, actives largely listed as inhibitors. 0.66% of 230,000 active. Q9Y468. AlphaScreen L3MBTL1–H3K9me1 peptide binding; further: on the % scale 0 is the no-effect control and ±100 the full control effect; nearly all actives have a fitted effect of over 60% in size
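L3MBTL1 50 nM + b-AHA-H3(1-15)K9me1 75 nM, 30 min RT; compound added, 30 min RT; streptavidin donor/Ni-chelate acceptor beads 10 ug/mL each final, 30 min RT dark; AlphaScreen read.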
BAZ2B inh – inhibitors of human BAZ2B bromodomain. AlphaScreen BAZ2B-H3K14Ac peptide displacement. AID 504333. 4.4% of 360,000 active. Potency, µM (series often up to 114 µM), inactives show top-dose activity change, negative = inhibition, most hits filed as inhibitors; further: on the % scale 0 is the no-effect control and ±100 the full control effect; nearly all actives have a fitted effect of over 60% in size
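AlphaScreen displacement: compounds (up to 110uM) incubated 30 min at room temperature with a preformed 50 nM BAZ2B/50 nM biotinylated H3K14Ac peptide complex in PBS pH 7.4 with Tween-20. Donor and acceptor beads at 10 ug/mL final added, 20 min light-protected before reading.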
* marks the source's active call; other numbers are inactive results; ? = inconclusive; nt = not tested or not shown; ! = not active in a repeat; [ ] = dose if it differs, or a comment. The call rests on the fitted dose curve; in most records, active means well fitted curve in the direction sought with a large enough effect; inconclusive means small, poorly fitted or top-dose-only effect, or another doubt; inactive means no such curve, though single readings can be large; an effect the other way counts as inactive or inconclusive. Potency means the concentration at half of the fitted maximal effect.

SMILES	JMJD2A Tudor	Sfp inh	G9a block	HP1b chromo inh	L3MBTL1 inh	BAZ2B inh
COc1cc(OC)cc(C(=O)N[C@H](C(=O)Nc2ccccc2N2CCOCC2)C(C)C)c1	0%	9%	5%[59 µM]	8%	nt	-14%
C=Cc1ccc(Cn2ccn(-c3ccc(F)c(F)c3)c(=O)c2=O)cc1	-17%	nt	?	64%	nt	-35%
CC(N)(COP(=O)(O)O)C(=O)O (configuration not stated)	nt	?	32%[59 µM]	nt	nt	nt
CC(=O)Nc1ccc2nc(CN3CCN(Cc4ccc(F)cc4)C(CCO)C3)ccc2c1 (configuration not stated)	-15%	79µM*	nt	37%	11%	-7%
NC(=O)/C(=C/c1ccco1)C(N)=S	?	18µM*	18µM*	-7%	-23%	-17%
N#C/C(=C/c1ccc(OCc2ccc(C(=O)O)cc2)cc1)C(=O)Nc1ccccc1	25µM*	-3%	50µM*	1%	nt	79µM*
CCCCc1nc2c(c3c1C[C@H](C)OC3)CN(S(=O)(=O)c1ccc(Cl)c3nonc13)CC2	nt	-16%	nt	nt	nt	nt
O=C(COC(=O)CCCOc1ccc(Cl)cc1Cl)Nc1cccc(Cl)c1	26%	2%	69%[59 µM]	78%	28%	19%
COCCCNCCCCOc1ccc(Br)cc1Cl	22µM*	-16%	?	-50%	4%	?
Brc1ccc2ncnc(Nc3ccc(N4CCOCC4)cc3)c2c1	?	-2%	-44%[12.7 µM]	-31%	-4%	45µM*
CCN(CC)S(=O)(=O)c1cccc(-c2csc(C)n2)c1	7%	6%	-17%[59 µM]	43%	8%	0%
O=C(CCC1N=C2c3ccccc3N=C(SCc3ccc(F)cc3)N2C1=O)NCCc1ccccc1 (configuration not stated)	-29%	nt	0%[59 µM]	75%	nt	10%
O=C(Nc1ccc2c(c1)CCC2)c1cnn2c1NC(=C1CC1)C=C2C(F)F	nt	nt	nt	17%	nt	nt
CCOC(=O)c1ccc(NC(=O)CC2Nc3cc(C)c(C)cc3NC2=O)cc1 (configuration not stated)	-18%	nt	-12%[59 µM]	14%	nt	-12%
Cc1nn(-c2ccccc2)c(N)c1N=Nc1ccccc1	56µM*	-2%	45µM*	?	-23%	32µM*
O=C(NC(=S)N1CCCCC1c1cccnc1)c1ccc(Br)cc1 (configuration not stated)	0%	-25%	22µM*	35%	nt	-4%[57.1 µM]
O=C(/C=C/c1cccc([N+](=O)[O-])c1)NC(=S)Nc1ccccc1C(=O)O	nt	40µM*	45µM*	nt	nt	-23%
O=[N+]([O-])c1ccc(CNc2cccc(Cl)c2)s1	?	-2%	45µM*	-11%	-11%	?
CCCCn1c(N)c(N(CCOC)C(=O)c2cc3c(s2)CCC3)c(=O)[nH]c1=O	-19%	nt	18µM*	9%	12%	3%
O=C(Cc1ccc(Br)cc1)Nc1ccc(S(=O)(=O)N2CCCC2)cc1	nt	11%	nt	nt	nt	-2%
O=C(OCC(=O)N1CCOCC1)c1ccc2c(c1)OCCO2	-4%	14%	-1%	47%	2%	4%
Cc1ccc(CNC(=O)c2cnn(-c3cccc(C)c3)c2C2CCN(C(=O)OC(C)(C)C)CC2)cc1	-33%	nt	?	1%	nt	2%[57.1 µM]
Cc1ccc(CNC(=O)CCCCCn2c(=O)c3sccc3n(CC(=O)N3CCCCC3C)c2=O)cc1 (configuration not stated)	9%	nt	-2%[59 µM]	45%	nt	0%
CCCN(CCC)CCCNC(=O)c1cc2c(=O)n(C)c3ccccc3c2s1	-11%	nt	-18%[59 µM]	62%	nt	nt
CCCCN=C(NNc1ccc(Br)cc1)C(=O)OCC	?	-3%	11µM*	-10%	-12%	?
SMILES	JMJD2A Tudor	Sfp inh	G9a block	HP1b chromo inh	L3MBTL1 inh	BAZ2B inh
O=[N+]([O-])c1ccc(N2CCN(c3ccccc3F)CC2)c(S(=O)(=O)N2CCOCC2)c1	?	6%	20µM*	6%	-5%	-9%
CC1(C)CC(N2CCCC2)=CC(=[N+]2CCCCCC2)C1	?	-2%	?	4%	-32%	?
CC(C)[C@H](NC(=O)[C@@H]1Cc2ccccc2CN1)C(=O)NC1CCCCC1	2%	1%	-20%	41%	nt	-15%
COc1cccc(C(c2sc3nc(-c4ccco4)nn3c2O)N2CCCC2)c1 (configuration not stated)	-18%	nt	14µM*	18%	nt	-21%
Clc1cccc(OCCN2CCN(CCOc3cccc(Cl)c3)CC2)c1	?	-7%	?	-6%	-14%	?
Cc1ccccc1NC(=O)CN1CCN(C)CC1	3.2µM*	?	10µM*	28µM*	nt	28µM*
Cn1c(-c2ccc(-c3ccccc3)cc2)c[nH]c1=S	?	-23%	14µM*	-4%	-3%	-34%
CC(=O)/C=C/c1ccccc1O	-10%	26%	-4%	16%	8%	-1%
COc1cc(C2NC(=O)C(C#N)=C(Nc3cccc(C)c3)S2)ccc1O (configuration not stated)	-10%	20µM*	45µM*	17%	1%	-29%
O=C(CSc1nnc(CNC(=O)c2c(F)cccc2Cl)o1)Nc1ccccc1F	0%	nt	-27%[59 µM]	25%	nt	-12%
CCN(CC)C(=O)CSC1=N/C(=C/c2ccco2)C(=O)N1c1ccc(OC)c(Cl)c1	-26%	?	25µM*	6%	-7%	?
COC(=O)N1CCCc2cc(S(=O)(=O)NCc3ccccc3)ccc21	-17%	nt	2%[59 µM]	19%	nt	-5%
Cn1c(CSCc2ccccc2Cl)n[nH]c1=S	?	-11%	nt	9%	45%	-26%
COc1ccc(OC)c(CN2CCN(Cc3cc(=O)oc4cc(O)ccc34)CC2)c1	-20%	-2%	35µM*	15%	nt	-19%
COc1ccc(C(CC(=O)N2CCCC2)c2c(OC)cc(OC)c3ccc(=O)oc23)cc1 (configuration not stated)	-11%	15%	4%[59 µM]	24%	nt	-14%
COc1ccc(NC2C[C@H]3CCCC(=O)N4CC[C@@H](C2)[C@@H]34)cc1 (some centres not stated)	nt	-8%	40µM*	nt	nt	nt
CC(C)Oc1ccc(CNC(=O)C2CCN(C(=O)N3CCOc4ccc(Cl)cc43)CC2)cc1	-36%	nt	?	-4%	nt	-14%
Cc1ccc(C)c(Cn2c(C3CC(=O)N(c4ccccc4C)C3)nc3ccccc32)c1 (configuration not stated)	-15%	nt	-24%[59 µM]	21%	nt	?
Cc1cccc(NC(=S)NCc2ccco2)n1	6%	-28%	2µM*	27%	nt	-2%
